Screening results: PubChem BioAssay, National Center for Advancing Translational Sciences (NCATS)
POLH inh: qHTS for Inhibitors of Polymerase Eta. 390,000 tested, 1.2% active. recombinant Pol eta, fluorescent DNA replication assay. Potency, µM (highest dose often 114 µM), actives largely listed as inhibitors
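Pol eta at 10 nM preincubated with compounds 15 min at room temperature; reaction started with fluorescent substrate (50 nM final) and read kinetically at 0 and 10 min.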
Pol beta inh: qHTS Assay for Inhibitors of DNA Polymerase Beta. P06746. Pol beta primer extension/strand displacement, fluorescence kinetic. Potency, µM (doses to about 114 µM), most hits filed as inhibitors. 340,000 tested, 1.3% active. AID 485314, 2010
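10 nM enzyme + cpd, 15 min RT; start with substrate 50 nM final; read 0 min and after 10 min RT. Corrected, normalized data; 4-parameter Hill curve fit.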
WRN helicase inh: qHTS for Inhibitors of WRN Helicase; Bifunctional 3'-5' exonuclease/ATP-dependent helicase WRN (Homo sapiens), Q14191; WRN helicase unwinding, fluorescent forked duplex, kinetic; Potency, µM (top dose mostly 114 µM), usual class: inhibitors; 360,000 tested, 0.46% active; also: nearly all actives have a fitted effect of over 55% in size
Target sequence (Q14191 whole entry, looked up): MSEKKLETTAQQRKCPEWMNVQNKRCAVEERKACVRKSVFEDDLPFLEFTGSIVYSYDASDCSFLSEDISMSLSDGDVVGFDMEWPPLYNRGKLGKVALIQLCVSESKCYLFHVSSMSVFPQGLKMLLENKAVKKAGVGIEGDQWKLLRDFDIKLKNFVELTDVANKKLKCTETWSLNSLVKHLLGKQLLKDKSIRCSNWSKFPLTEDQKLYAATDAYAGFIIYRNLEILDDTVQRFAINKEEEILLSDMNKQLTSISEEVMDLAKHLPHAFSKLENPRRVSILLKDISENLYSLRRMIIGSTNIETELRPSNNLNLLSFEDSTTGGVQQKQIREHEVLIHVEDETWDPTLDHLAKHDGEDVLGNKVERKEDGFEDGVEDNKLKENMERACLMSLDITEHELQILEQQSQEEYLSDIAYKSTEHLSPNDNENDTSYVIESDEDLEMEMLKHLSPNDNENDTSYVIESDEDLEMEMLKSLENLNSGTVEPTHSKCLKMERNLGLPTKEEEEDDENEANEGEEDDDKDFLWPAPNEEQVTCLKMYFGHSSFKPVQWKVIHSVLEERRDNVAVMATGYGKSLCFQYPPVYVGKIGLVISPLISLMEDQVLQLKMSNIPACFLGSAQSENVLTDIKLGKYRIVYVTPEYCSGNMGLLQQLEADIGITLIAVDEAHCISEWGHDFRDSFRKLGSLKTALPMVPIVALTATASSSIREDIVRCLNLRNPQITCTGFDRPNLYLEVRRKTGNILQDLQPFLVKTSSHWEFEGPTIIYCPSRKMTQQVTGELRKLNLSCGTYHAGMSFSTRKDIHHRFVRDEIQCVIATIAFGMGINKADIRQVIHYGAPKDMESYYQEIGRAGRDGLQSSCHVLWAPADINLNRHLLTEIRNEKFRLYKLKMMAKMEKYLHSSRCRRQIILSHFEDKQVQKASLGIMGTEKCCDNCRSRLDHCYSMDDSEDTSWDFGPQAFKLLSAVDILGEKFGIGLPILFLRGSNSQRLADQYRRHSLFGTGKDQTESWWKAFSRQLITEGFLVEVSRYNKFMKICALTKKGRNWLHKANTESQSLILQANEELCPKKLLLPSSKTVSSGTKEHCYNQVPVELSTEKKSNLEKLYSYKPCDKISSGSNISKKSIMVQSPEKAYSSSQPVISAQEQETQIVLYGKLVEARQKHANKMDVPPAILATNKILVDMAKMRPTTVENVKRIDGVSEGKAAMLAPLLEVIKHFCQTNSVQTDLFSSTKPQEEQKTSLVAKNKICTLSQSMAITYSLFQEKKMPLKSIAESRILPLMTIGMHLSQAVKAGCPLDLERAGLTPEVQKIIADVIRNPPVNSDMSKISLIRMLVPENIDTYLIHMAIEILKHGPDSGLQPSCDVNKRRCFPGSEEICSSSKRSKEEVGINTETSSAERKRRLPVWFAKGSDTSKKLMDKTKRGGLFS
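WRN at 20 nM final preincubated with compound 15 min at room temperature; reaction started with 100 nM fluorophore/quencher forked duplex oligonucleotide and 2 mM ATP final. Unwinding followed kinetically by red fluorescence (ex 525, em 598 nm).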
PI5P4Ka inh: qHTS for Inhibitors of phosphatidylinositol 5-phosphate 4-kinase (PI5P4K). AID 652105, 2013. PI5P4Kalpha enzyme, ADP-Glo luminescence, 60 min; hits give low values. max response, %. 330,000 tested, 1.2% active; active = max response of -50% or lower; inconclusive = between -30% and -50%; inactive = -30% or higher; also: value at the top dose of about 77 µM
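qHTS, 1536-well: enzyme/substrate mix, compound by pin tool, 5 microM ATP final; RT 60 min; ADP-Glo reagents 1 (45 min) then 2 (30 min); luminescence.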
POLI inh: qHTS for Inhibitors of Polymerase Iota. DNA polymerase iota (Homo sapiens), Q9UNA4. Pol iota fluorescent replication assay, 10 min. Potency, µM (doses to about 115 µM), hits mostly inhibitors. 390,000 tested, 1% active. AID 588590, 2011
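Fluorescent replication assay read twice, at 0 min and 10 min after adding 50 nM (final) substrate. Enzyme (10 nM) and compounds were first incubated 15 min at room temperature; enzyme-free buffer wells were negative controls.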
POLK inh: qHTS for Inhibitors of Polymerase Kappa; DNA polymerase kappa (Homo sapiens), Q9UBT6; 400,000 tested, 0.53% active; AID 588579, 2011; purified Pol kappa, fluorescent DNA synthesis assay, 10 min; Potency, µM (highest dose often 107 µM), most hits filed as inhibitors
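Inhibition of 10 nM Pol kappa is measured by a fluorescent read-out at 0 and 10 min following addition of 50 nM substrate (final), with a 15-min room-temperature compound preincubation.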
ADP-Glo interf: qHTS for Inhibitors of PI5P4K: ADP-Glo counter assay; ADP-Glo detection counter-screen, luciferase luminescence, no enzyme; 1,100 tested, under 10 active; Potency, µM (top dose mostly 76.9 µM), actives largely listed as inhibitors; shares compounds with PI5P4Ka inh
Large screens that a line does not name were inactive (follow-up assays come after a bar, where shown); ! = not confirmed by another sample. Only some compounds are listed: those with a hit (about 2.8% of all), similar ones and a draw of the others. Unless noted, calls follow the shape of the dose curve; as a rule, active = well fitted curve in the direction sought with a large enough effect; inconclusive = small, poorly fitted or top-dose-only effect, or another doubt; inactive = no such curve, though single readings can be large; an effect the other way counts as inactive or inconclusive.

CCOc1ccc(CNC(=O)c2cnc3sc(N4CCOCC4)nn3c2=O)cc1OC	none (no result: WRN helicase inh, PI5P4Ka inh)
Cc1ccc(-c2csc(NC(=O)c3ccc(Br)cc3)c2C(=O)O)cc1	POLH inh 50µM, PI5P4Ka inh -77 | ADP-Glo interf inactive
O=C(CSc1nnc(-c2ccco2)o1)N1CCN(c2ccccc2)CC1	Pol beta inh inconclusive
O=C(N/N=C/c1c(-c2ccccc2)[nH]c2ccccc12)c1cccnc1	Pol beta inh inconclusive
CCCCC1(C)OC(=O)C(=Cc2ccc(N(CC)CC)cc2)C(=O)O1 (stereo unspecified)	WRN helicase inh inconclusive, POLI inh inconclusive
O=c1cc(O)c2sc(Nc3ccc(F)cc3)nc2[nH]1	PI5P4Ka inh -83 | ADP-Glo interf inactive
COc1ccc(S(=O)(=O)Cc2ccc(C(=O)N3CCc4ccccc4C3)o2)cc1	none
CCCCNCc1cc2ccccc2o1	none
CCCNC(=O)N(C)C[C@@H]1Oc2ncc(-c3ccncc3)cc2C(=O)N([C@H](C)CO)C[C@@H]1C	PI5P4Ka inh -56.4 (no result: Pol beta inh, POLI inh, POLK inh) | ADP-Glo interf inactive
COC(=O)c1ccccc1NC(=O)CCn1c(=O)c2cccn2c2cccnc21	none (no result: WRN helicase inh, PI5P4Ka inh)
Cc1ccc(CNC(=O)CCS(=O)(=O)c2ccc(Cl)cc2)cc1	PI5P4Ka inh -94 | ADP-Glo interf inactive
COc1cc(/C=C2\SC(=Nc3ccccc3OC)NC2=O)ccc1O	PI5P4Ka inh inconclusive
CCN(CC)S(=O)(=O)c1ccc2c(c1)N(CC(=O)Nc1c(C)cc(C)cc1C)C(=O)C1CCCN21 (stereo unspecified)	none (no result: WRN helicase inh, PI5P4Ka inh)
Cc1ccc(S(=O)(=O)Nc2ccc(O)c(Sc3ncn[nH]3)c2)cc1	none
O=c1cc(O)c2sc(Nc3cccc(C(F)(F)F)c3)nc2[nH]1	WRN helicase inh inconclusive, PI5P4Ka inh -84 | ADP-Glo interf inactive
CCOc1cc(/C=C2\C(=N)N3N=C(N4CCCCC4)SC3=NC2=O)ccc1OC(=O)c1ccco1	POLH inh inconclusive, Pol beta inh inconclusive, POLI inh inconclusive
O=C(CCS(=O)(=O)c1ccc(Br)cc1)NCc1ccc(F)cc1	POLH inh 40µM, Pol beta inh inconclusive, PI5P4Ka inh inconclusive, POLK inh inconclusive | ADP-Glo interf inactive
c1ccc(CNc2nc3c(-c4ccccc4)nnn3c3ccccc23)cc1	none (no result: WRN helicase inh, PI5P4Ka inh)
CCN(CC(=O)NC(C)(C)C)Cc1cc(=O)n2c(-c3ccccc3)csc2n1	POLH inh inconclusive, Pol beta inh inconclusive, PI5P4Ka inh -74, POLI inh 45µM | ADP-Glo interf inactive
CCCCC#Cc1ccccc1CC(=O)Nc1ccccc1	POLI inh inconclusive
CCN(CC(=O)Nc1ccc(NC(C)=O)cc1)Cc1c(O)ccc2cc(Br)ccc12	PI5P4Ka inh -71 | ADP-Glo interf inactive
CCOc1ccccc1CNC(=O)C1CCN(C2=NS(=O)(=O)C(c3ccc(C)c(C)c3)=C2C)CC1	none (no result: POLH inh, WRN helicase inh, PI5P4Ka inh)
CC1=C(C(=O)OCC(Br)(Br)Br)C(c2ccc(Br)cc2)NC(=O)N1CCCC(=O)O (stereo unspecified)	none (no result: POLH inh, WRN helicase inh, PI5P4Ka inh, POLI inh, POLK inh)
O=C(C1CCCCC1)N(Cc1cccnc1)c1nc2c(F)cc(F)cc2s1	Pol beta inh inconclusive (no result: WRN helicase inh, PI5P4Ka inh)
COC(=O)CCCC1=CC2=C(c3ccccc3)C(=O)C(C)(OC(=O)C3CCCC3)C(=O)C2=CN1C1CCCC1 (stereo unspecified)	none
O=C(c1ccc(F)cc1)c1cc2ccc(O)cc2oc1=O	PI5P4Ka inh -73, POLI inh inconclusive | ADP-Glo interf inconclusive
COc1cc(C(=O)Nc2scc(-c3ccc(Br)cc3)c2C(=O)O)cc(OC)c1OC	POLH inh inconclusive, PI5P4Ka inh -98 | ADP-Glo interf inactive
Cc1cc(O)ccc1Nc1cc(-c2cccc(N(C)C)c2)ncn1	none (no result: POLH inh, Pol beta inh, PI5P4Ka inh, POLI inh, POLK inh) | ADP-Glo interf inactive
O=C(NCc1ccccc1)c1cc2ccc(O)cc2oc1=O	PI5P4Ka inh -66 | ADP-Glo interf inactive
Cc1ccc(S(=O)(=O)/N=C2/NC(=O)/C(=C\c3ccccc3)S2)cc1	POLH inh inconclusive, WRN helicase inh inconclusive (no result: Pol beta inh)
Nc1nc(N)c2cc(S(=O)(=O)c3ccc4ccccc4c3)ccc2n1	none (no result: Pol beta inh, POLI inh, POLK inh)
CCN1CCN(Cc2ccc(NC(=O)c3cc(NC(=O)c4cc5cccc(OC)c5o4)cc(OC)c3)cc2C(F)(F)F)CC1	PI5P4Ka inh -61.5! | ADP-Glo interf inactive
O=C(NCc1ccco1)c1cccc(-c2cncc3nccn23)c1	none (no result: POLH inh, Pol beta inh, POLI inh, POLK inh)
Cc1cncn1CCc1nc2c3ccccc3nc(SCC(=O)Nc3cccc(Cl)c3)n2n1	none
Nc1cc(-c2ccncc2)c[nH]c1=O	POLH inh inconclusive, PI5P4Ka inh -56, POLI inh 10µM | ADP-Glo interf inactive
NS(=O)(=O)c1cccc(NC(=O)CSc2nnnn2-c2ccccc2)c1	PI5P4Ka inh -89.1 | ADP-Glo interf inactive
CC(=O)c1ccc(S(=O)(=O)NCCC(=O)OCC(=O)N(Cc2ccccc2)C(C)(C)C)cc1	none (no result: Pol beta inh)
Cc1cc(C(=O)OCC(=O)Nc2c(F)cccc2F)c(C)n1-c1ccccc1	WRN helicase inh inconclusive, PI5P4Ka inh -75.1 | ADP-Glo interf inactive
Cc1ccc(-c2csc(NC(=O)c3ccccc3Cl)c2C(=O)O)cc1	PI5P4Ka inh -55 | ADP-Glo interf inactive
CCSC1=N/C(=C\c2ccc(C(=O)O)cc2)C(=O)S1	none
CCOC(=O)c1ccc(NC(=O)CCc2c(C)nc3c(c(C)nn3C)c2C)cc1	none (no result: WRN helicase inh, PI5P4Ka inh)
O=C(CNC(=O)c1ccccc1)N/N=C/C=C/c1ccccc1	none
CCc1ccc(C2CC(=O)N3CN(c4ccccc4)CSC3=C2C#N)cc1 (stereo unspecified)	Pol beta inh 40µM, PI5P4Ka inh -95, POLI inh inconclusive | ADP-Glo interf inactive
O=S(=O)(c1ccccc1)N1N=C(c2cccs2)CC1c1ccc(Br)cc1 (stereo unspecified)	PI5P4Ka inh -55, POLI inh inconclusive | ADP-Glo interf inactive
CC(=O)NCCNC(=O)c1ccc(CSc2ccc(Cl)cc2)cc1	none
Cc1ccc(N2CSC3=C(C#N)C(c4cccs4)CC(=O)N3C2)cc1 (stereo unspecified)	Pol beta inh inconclusive, PI5P4Ka inh -60, POLI inh inconclusive, POLK inh inconclusive | ADP-Glo interf inactive
